Consider 40 molecules from ChEMBL document CHEMBL1157539, “Thousands of chemical starting points for antimalarial lead identification” (Nature, 2010).

Residues, ends and D or L forms follow the SMILES beside them. *: point of attachment. Boc = CC(C)(C)OC(=O)*

A word on the Inhibition: it is the share of the control response that was lost under treatment. High values mean a strong effect, low ones a weak effect.

The assay has as its system Plasmodium falciparum. The assay is described as follows: GSK_TCMDC: Inhibition of Plasmodium falciparum 3D7 in whole red blood cells, using parasite LDH activity as an index of growth. Test compounds present at 2uM. In kind it is functional.
Molecule `CCCCOC(=O)c1ccc(Nc2cc(C)nc3ccc(OC)cc23)cc1` gave an Inhibition of 100%.

As for `CC(C)CNC(=O)c1cncc(-c2ccc(CNCCCc3ccccc3)cc2)c1.O=C(O)C(F)(F)F`, the Inhibition turned out to be 100%.

`Cn1cccc1CCNCc1ccc(-c2cccc(-c3nc4ccccc4[nH]3)c2)cc1.O=C(O)C(F)(F)F` came in with an Inhibition of 88%.

Molecule `CCCC[C@@H](C(=O)NCc1ccccc1C(F)(F)F)N1C(=O)CCC1C(=O)Nc1ccc([N+](=O)[O-])cc1` (stereo not given in full) had an Inhibition of 94%.

Molecule `CCn1c(-c2nc(-c3ccnc(N4CCN(C)CC4)c3)cnc2N)nc2cc(S(C)(=O)=O)ccc21` came in with an Inhibition of 100%.

In turn, `COC(=O)c1ccc(-c2ccc(-c3cccnc3)cc2C)cc1` yielded an Inhibition of 100%.

Turning to `O=C(Nc1ccc(CN2CCOCC2)cc1)c1ccc(-c2cc(Cl)ccc2Cl)o1`, the Inhibition amounted to 100%.

Molecule `CC(C)CCN1CCC(Oc2cccc(NC(=O)c3ccc(C(F)(F)F)cc3)c2)CC1.O=C(O)C(F)(F)F` showed an Inhibition of 98%.

`COCCN1CCC(C(=O)NCC(C)(C)c2nc(-c3ccc(Br)c(O)c3)c(-c3ccncc3)[nH]2)CC1.Cl` gave an Inhibition of 99%.

As to `Br.CC1(C)NC(N)=NC(=N)N1OCCOc1ccc2ccccc2c1`, the Inhibition is given as 93%.

As to `COc1ccc2c(NN=Cc3ccccc3Cl)ccnc2c1`, the Inhibition worked out at 99%.

Regarding `COc1cc(NC(=O)/C=C/c2cc3ccccc3n2C)ccc1OCCN(C(C)C)C(C)C.Cl`, the Inhibition turned out to be 99%.

In the case of `COc1ccc(OC)c2c1CCN(CCN1CCC(C(=O)Nc3ccc(C(=O)Nc4ccc(Cl)cc4)cc3)CC1)C2`, the Inhibition was 100%.

As to `O=C(c1ccco1)N1CCN(c2ccc([N+](=O)[O-])c(NC3CC3)c2)CC1`, the Inhibition stood at 100%.

Turning to `COc1cc2nc(NCC3CCN(C(=O)c4ccc(-c5ccc(C(=O)N(C)C)cc5C)cc4)CC3)nc(N)c2cc1OC`, the Inhibition came to 100%.

In the case of `CCOC(=O)c1c(SCc2cccc(F)c2F)[nH]c2ccccc2c1=O`, the Inhibition came out at 98%.

Molecule `COc1ccc(-c2c3c(=O)n(C)c(=O)n(C)c3c3nnc4ccccc4n23)cc1` registered an Inhibition of 96%.

As to `O=C(O)C(F)(F)F.c1ccc2[nH]c(-c3ccc(-c4ccc(CN5CCCCC5)cc4)cc3)nc2c1`, the Inhibition is reported as 99%.

In turn, `CC1CCCN1Cc1ccc(-c2ccc3c(=O)cc(CCc4cccc(F)c4F)n(CC(=O)N(C)Cc4ccc(-c5ccc(C(F)(F)F)cc5)cc4)c3n2)cc1.O=C(O)C(O)C(O)C(=O)O` (stereo not given) displayed an Inhibition of 100%.

Regarding `Cc1ccc2[nH]c(-c3cc(-c4ccc(CO)cc4)cnc3N)nc2c1.O=C(O)C(F)(F)F`, the Inhibition worked out at 95%.

Molecule `COc1ccc2nc3ccccc3c(NCCN3CCN(C)CC3)c2c1` returned an Inhibition of 81%.

As to `O=C(O)C(F)(F)F.O=[N+]([O-])c1cccc(CNCC2CCC(CNCc3cccc([N+](=O)[O-])c3)CC2)c1` (stereo not given), the Inhibition was 100%.

`Cc1ccccc1C1CCN(c2ccc(NC(=O)c3ccc(Cl)nc3)cc2)CC1.O=C(O)C(F)(F)F`: the Inhibition was found to be 92%.

Take `O=C(Nc1cccc(-c2cccc(-c3nc4ccccc4[nH]3)c2)c1)c1csnn1`: the Inhibition is listed as 90%.

As to `Nc1cc(/C=C/c2ccc([N+](=O)[O-])s2)nc2ccccc12`, the Inhibition was determined as 98%.

Turning to `COc1ccc(NC(=O)[C@H](Cc2ccccc2)Nc2cc(C)nc(NCCc3ccccc3OC)n2)cc1.O=C(O)C(F)(F)F`, the Inhibition is 100%.

As to `COc1cccc(CNC(=O)c2ccnc(-c3cccc(CN(C)C4CCN(C)CC4)c3)c2)c1.O=C(O)C(F)(F)F`, the Inhibition was found to be 100%.

On to `NC1=NC2(CCCCC2)N(OCCCCCCCCNc2nc(N)nc(N)n2)C(N)=N1.O=C(O)C(F)(F)F`, for which the Inhibition worked out at 96%.

The molecule `O=C(/C=C/C=C/c1ccc(Cl)c(Cl)c1)NCCCCCN1CCCC2CCCCC21` (stereo not given) registered an Inhibition of 91%.

With `COc1cccc(CN2CCCC(COC(c3ccc(F)cc3)c3ccc(F)cc3)C2)c1O` (stereo not given), the Inhibition was determined as 98%.

Consider `CCNC(=O)Nc1ccc(N(C)c2ccnc(Nc3ccc(CS(C)(=O)=O)cc3)n2)cc1.Cl`, for which the Inhibition was 100%.

Consider `CC(C)c1ccc(-c2noc(SCC(=O)N(C)c3ccc(F)cc3)n2)cc1`, for which the Inhibition is 84%.

In turn, `Cc1cc2nc(-c3cc(Br)ccc3O)c(-c3cc(Br)ccc3O)nc2cc1C` registered an Inhibition of 96%.

`O=C(Cn1c(CCc2cccc(F)c2F)cc(=O)c2ccccc21)N(CCN1CCCCC1)Cc1ccc(-c2ccc(C(F)(F)F)cc2)cc1.O=C(O)C(O)C(O)C(=O)O`: the Inhibition is 100%.

`COC(=O)CC[C@H](NC(=O)[C@H](C)NC(=O)OC(C)(C)C)C(=O)OC` (Boc-Ala-Glu(OMe)-OMe): the Inhibition was 95%.

`Cl.NCCCOc1cnc(-c2ccccc2)c2nc(-c3nonc3N)n(CCc3ccccc3)c12` had an Inhibition of 93%.

Regarding `Oc1c(C=Nn2cnnc2)sc2ccccc12`, the Inhibition is listed as 93%.

Regarding `Cl.c1ccc(-c2cc(NCCNc3cc(-c4ccccc4)nc4ccccc34)c3ccccc3n2)cc1`, the Inhibition is 99%.

As for `Cl.FC(F)(F)c1cc(Nc2ncnc3ccc(Br)cc23)ccc1OCc1ccccc1`, the Inhibition is given as 87%.

Turning to `CCCCCCCNCc1c(O)ccc2c(CNCCCCCCC)c(O)ccc12.Cl`, the Inhibition is on record as 100%.
